Laboratory results: ChEMBL document CHEMBL3988442, “University of Dundee, Small-Polar-MMV Screening Library” (2021)
Among all 48,000 compounds or so, about 13,000 (27%) showed an effect of 50% or more. Some of the results follow.

What follows are molecules tested on Wolbachia pipientis (assay: Anti-Wolbachia Cell-Based Screen). Conditions: 5 µM.
Format: functional
Design: scale not given: in the data most compounds retested in dose-response had high values

| Structure (SMILES) | Percent Effect [%] |
| --- | --- |
| CNc1nc2c(c(C(=O)N3CCCC3)n1)CN(Cc1nccn1C)CC2 | 14.28 |
| Cc1ccc(C(=O)Nc2ccc3c(c2)N(C)CCN(C)C3)c(=O)[nH]1 | 112.4 |
| CC1CCN(c2ccc(CNC(=O)NCCn3ccnc3)cn2)CC1 | 0.6283 |
| CC(C)C(=O)NCCc1cc2nc(-c3ccncc3)ccn2n1 | 130.4 |
| Cc1c(C(=O)N2CCC3(CCC(=O)N(CCN(C)C)C3)CC2)ccn1C | 2.177 |
| CCc1ccc2c(C3CN(C(C)=O)C3)ncn2c1 | -3.623 |
| Cc1ccc(S(=O)(=O)Cc2nsc(N(C)C)n2)c(C)c1 | -1.61 |
| O=C(NCCCN1CCOCC1)C1CCCN(Cc2ccco2)C1 (centres undefined) | 1.976 |
| COCC1CN(Cc2cc(C)on2)Cc2cn(CC3CC3)nc21 (centres undefined) | -5.451 |
| COC[C@@H]1CCC[C@]12CN(S(=O)(=O)c1cccs1)CCO2 | -10.75 |
| O=C(CCc1ccc(F)cc1)NS(=O)(=O)c1ccc2c(c1)OCCO2 | -1.397 |
| COCCN(C)C(C(=O)O)c1cc(Cl)ccc1OC (centres undefined) | -4.575 |
| CN(C)S(=O)(=O)N1CCCC1c1cccc(-n2ccnc2)n1 (centres undefined) | 119.1 |
| O=C(Nc1ccccc1)c1ccc(NCc2nccs2)nn1 | 3.378 |
| O=S(=O)(C1CC1)N1CCc2ncnc(N3CCOCC3)c2CC1 | 100.4 |
| CNC(=O)CS(=O)(=O)C1CCN(S(=O)(=O)c2cccnc2)CC1 | 10.97 |
| NC(=O)N1CCCN(CCCSCc2ccccc2)CC1 | -22.93 |
| Cc1ccc(CN(C)C)cc1NC(=O)C1CC=CC1 | -13.67 |
| CCC1(C(=O)O)CCCN(C(=O)c2ccc(O)c(Cl)c2)C1 (centres undefined) | -6.141 |
| COC(=O)c1ccc(C(=O)NS(=O)(=O)c2cncc(Br)c2)cc1 | -17.99 |
| Cc1nn(C)c2ncnc(N3CCCC(OCc4ccccn4)C3)c12 (centres undefined) | -6.916 |
| O=S1(=O)NC2(CCCN(Cc3ccc(Cl)cc3)C2)COc2ccccc21 (centres undefined) | 134.9 |
| Cc1nc2n(n1)CC(NCc1nc(-c3cccnc3)no1)CC2 (centres undefined) | -5.692 |
| O=C(O)C(F)(F)F.O=C(O)C(F)(F)F.c1cncc(CN2Cc3nccn3CC(Cn3cccn3)C2)c1 (centres undefined) | 90.07 |
